According to PubChem BioAssay (NCATS):
Inconclusive results are not listed. Active and inactive are the calls of the source. The call rests on the fitted dose curve; in most records, active means well fitted curve in the direction sought with a large enough effect; inconclusive means small, poorly fitted or top-dose-only effect, or another doubt; inactive means no such curve, though single readings can be large; an effect the other way counts as inactive or inconclusive.

Legend:
KB-3-1 = assay: Cytotoxic Profiling of Annotated Libraries Using Quantitative High-Throughput Screening (AID 1296008); conditions: Five cell lines viability, CellTiter-Glo ATP luminescence, 48-72 h; max response: hits give low values; further: nearly all actives have a fitted effect of over 60% in size
How it was run: (§1)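 Cells exposed to compounds for 48 or 72 hr at 37 degrees Celsius. Viability read as ATP-coupled luminescence with CellTiter-Glo after 10 min at room temperature.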

NIH3T3 [1] = assay: as above; conditions: Five cell lines viability, CellTiter-Glo ATP luminescence, 48-72 h; max response: hits give low values
How it was run: as §1

HACAT = assay: qHTS assay to identify novel small-molecules to repurpose for Merkel cell carcinoma treatment (AID 1296009); conditions: MCC and control cell lines, CellTiter-Glo viability, 72 h; at 44.8 µM (top of the series) unless noted; further: nearly all actives have a fitted effect of over 60% in size
How it was run: (§2)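 Dose-response viability screen; 72 hr exposure at 37 degree celsius; CellTiter-Glo added, 10 min room temperature, luminescence read; RLUs scaled between no-cell and DMSO wells.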

MCC-13 = assay: as above; conditions: MCC and control cell lines, CellTiter-Glo viability, 72 h; series mostly up to 46 µM
How it was run: as §2

MCC-26 = assay: as above; conditions: MCC and control cell lines, CellTiter-Glo viability, 72 h; series mostly up to 46 µM
How it was run: as §2

MKL-1 = assay: as above; conditions: MCC and control cell lines, CellTiter-Glo viability, 72 h; series mostly up to 46 µM
How it was run: as §2

MKL-2 = assay: as above; conditions: MCC and control cell lines, CellTiter-Glo viability, 72 h; series mostly up to 46 µM
How it was run: as §2

NIH3T3 [2] = assay: as above; conditions: MCC and control cell lines, CellTiter-Glo viability, 72 h; at 44.8 µM (top of the series)
How it was run: as §2

UISO = assay: as above; conditions: MCC and control cell lines, CellTiter-Glo viability, 72 h; series mostly up to 46 µM
How it was run: as §2

WaGa = assay: as above; conditions: MCC and control cell lines, CellTiter-Glo viability, 72 h; series mostly up to 46 µM
How it was run: as §2

C33A = assay: Primary qHTS to identify gynecologic anti-cancer compounds using libraries of approved drugs and bioactive compounds (AID 1345084); conditions: Gynecologic cancer cell panel viability, ATPlite luminescence, 48 h; series mostly up to 57.5 µM; further: nearly all actives have a fitted effect of over 55% in size
How it was run: (§3)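 48 h compound exposure at 37 C, 5% CO2; five-point qHTS. ATPlite luminescence readout of cell ATP.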

CASKI = assay: as above; conditions: Gynecologic cancer cell panel viability, ATPlite luminescence, 48 h; series mostly up to 57.5 µM
How it was run: as §3

Es-2 = assay: as above; conditions: Gynecologic cancer cell panel viability, ATPlite luminescence, 48 h; series mostly up to 57.5 µM
How it was run: as §3

HeLa = assay: as above; conditions: Gynecologic cancer cell panel viability, ATPlite luminescence, 48 h; series mostly up to 57.5 µM
How it was run: as §3

Hek293T [3] = assay: as above; conditions: Gynecologic cancer cell panel viability, ATPlite luminescence, 48 h, control line for the selectivity index; series mostly up to 57.5 µM
How it was run: as §3

JEG-3 = assay: as above; conditions: Gynecologic cancer cell panel viability, ATPlite luminescence, 48 h; series mostly up to 57.5 µM
How it was run: as §3

OV90 = assay: as above; conditions: Gynecologic cancer cell panel viability, ATPlite luminescence, 48 h; series mostly up to 57.5 µM
How it was run: as §3

PA-1 = assay: as above; conditions: Gynecologic cancer cell panel viability, ATPlite luminescence, 48 h; series mostly up to 57.5 µM
How it was run: as §3

CAOV3 = assay: as above; conditions: Gynecologic cancer cell panel viability, ATPlite luminescence, 48 h; series mostly up to 57.5 µM
How it was run: as §3

HEK293T [4] = assay: qHTS assay to identify novel small-molecules to repurpose for Merkel cell carcinoma treatment (AID 1296009); conditions: MCC and control cell lines, CellTiter-Glo viability, 72 h; at 44.8 µM (top of the series) unless noted; further: nearly all actives have a fitted effect of over 60% in size
How it was run: as §2
On the % scale 0 is the no-effect control and ±100 the full control effect.

C[C@@H](O)[C@H]1C(=O)N2C(C(=O)O)=C([C@H]3CCCO3)S[C@H]12
inactive: max response (KB-3-1) 3.93% | outcome (NIH3T3 [1]) | outcome (HACAT) | Potency (MCC-13) | Potency (MCC-26) | Potency (MKL-1) | Potency (MKL-2) | outcome (NIH3T3 [2]) | Potency (UISO) | Potency (WaGa) | Potency (C33A) | Potency (CASKI) | Potency (Es-2) | Potency (HeLa) | Potency (Hek293T [3]) | Potency (JEG-3) | Potency (OV90) | Potency (PA-1)

C[N+]1(C)CCC(=C(c2ccccc2)c2ccccc2)CC1
inactive: max response (KB-3-1) 3.66% | max response (NIH3T3 [1]) -1.38% | outcome (HACAT) | Potency (MCC-13) | Potency (MCC-26) | Potency (MKL-1) | Potency (MKL-2) | Potency (C33A) | Potency (CASKI) | Potency (Es-2) | Potency (HeLa) | Potency (Hek293T [3]) | Potency (JEG-3) | Potency (OV90) | Potency (PA-1)

CCCCOC(=O)CC(CC(=O)OCCCC)(OC(C)=O)C(=O)OCCCC
inactive: max response (KB-3-1) 0.604% | max response (NIH3T3 [1]) -2.35% | outcome (HACAT) | Potency (MCC-13) | Potency (MCC-26) | Potency (MKL-1) | Potency (MKL-2) | Potency (UISO) | Potency (WaGa) | Potency (C33A) | Potency (CAOV3) | Potency (CASKI) | Potency (Es-2) | Potency (HeLa) | Potency (Hek293T [3]) | Potency (JEG-3) | Potency (OV90) | Potency (PA-1)

COc1cc(C(=O)N2CCCCCCC2)cc(OC)c1OC
inactive: max response (KB-3-1) -4.88% | max response (NIH3T3 [1]) 2.92% | outcome (HACAT) | Potency (MCC-13) | Potency (MCC-26) | Potency (MKL-1) | Potency (MKL-2) | Potency (UISO) | Potency (WaGa) | Potency (C33A) | Potency (CAOV3) | Potency (CASKI) | Potency (Es-2) | Potency (HeLa) | Potency (Hek293T [3]) | Potency (JEG-3) | Potency (OV90) | Potency (PA-1)

CN1CCN(c2c(F)cc3c(=O)c(C(=O)O)cn4c3c2SCC4)CC1
inactive: max response (KB-3-1) -15.8% | max response (NIH3T3 [1]) -3.6% | outcome (HACAT) | Potency (MCC-13) | Potency (MCC-26) | Potency (MKL-1) | Potency (MKL-2) | Potency (UISO) | Potency (WaGa) | Potency (C33A) | Potency (CASKI) | Potency (Es-2) | Potency (HeLa) | Potency (Hek293T [3]) | Potency (JEG-3) | Potency (OV90) | Potency (PA-1)

O=C(Nc1ccccc1)OCC(CN1CCCCC1)OC(=O)Nc1ccccc1 (stereo not drawn)
inactive: max response (KB-3-1) -1.56% | max response (NIH3T3 [1]) -10.2% | outcome (HACAT) | Potency (MCC-13) | Potency (MCC-26) | Potency (MKL-1) | Potency (MKL-2) | Potency (WaGa) | Potency (C33A) | Potency (CASKI) | Potency (Es-2) | Potency (HeLa) | Potency (JEG-3) | Potency (PA-1)

N#C/C(=C1\SCC(c2ccccc2Cl)S1)n1ccnc1 (stereo not drawn)
inactive: max response (KB-3-1) 0.837% | max response (NIH3T3 [1]) -9.88% | outcome (HACAT) | Potency (MCC-13) | Potency (MCC-26) | Potency (MKL-1) | Potency (MKL-2) | Potency (UISO) | Potency (WaGa) | Potency (C33A) | Potency (CAOV3) | Potency (CASKI) | Potency (Es-2) | Potency (Hek293T [3]) | Potency (JEG-3) | Potency (OV90) | Potency (PA-1)

CCCCN=C(N)N=C(N)N
inactive: max response (KB-3-1) 1.99% | max response (NIH3T3 [1]) -1.41% | outcome (HEK293T [4]) | Potency (MCC-13) | Potency (MCC-26) | Potency (MKL-1) | Potency (MKL-2) | Potency (UISO) | Potency (C33A) | Potency (CASKI) | Potency (Es-2) | Potency (HeLa) | Potency (Hek293T [3]) | Potency (JEG-3) | Potency (OV90) | Potency (PA-1)

CC(C)CCCC(C)N (stereo not drawn)
inactive: max response (KB-3-1) 22% | outcome (NIH3T3 [1]) | Potency (MCC-13) | Potency (MCC-26) | Potency (MKL-1) | Potency (MKL-2) | outcome (NIH3T3 [2]) | Potency (UISO) | Potency (WaGa) | Potency (C33A) | Potency (CAOV3) | Potency (CASKI) | Potency (Es-2) | Potency (HeLa) | Potency (Hek293T [3]) | Potency (JEG-3) | Potency (OV90) | Potency (PA-1)

CC(O)Cn1cnc2c1c(=O)n(C)c(=O)n2C (stereo not drawn)
inactive: max response (KB-3-1) 13.1% | max response (NIH3T3 [1]) -9.57% | Potency (MCC-13) | Potency (MCC-26) | Potency (MKL-1) | Potency (MKL-2) | Potency (UISO) | Potency (WaGa) | Potency (C33A) | Potency (CAOV3) | Potency (CASKI) | Potency (Es-2) | Potency (HeLa) | Potency (Hek293T [3]) | Potency (JEG-3) | Potency (OV90)

CC(=O)Nc1ccc(OCC(O)CNC(C)C)cc1 (stereo not drawn)
inactive: max response (KB-3-1) -4.81% | max response (NIH3T3 [1]) -0.995% | outcome (HACAT) | Potency (MCC-13) | Potency (MKL-1) | Potency (MKL-2) | Potency (WaGa) | Potency (C33A) | Potency (CASKI) | Potency (Es-2) | Potency (HeLa) | Potency (Hek293T [3]) | Potency (JEG-3) | Potency (OV90) | Potency (PA-1)

CN(C)C(=O)Nc1ccc(Cl)c(Cl)c1
inactive: max response (KB-3-1) -25.2% | max response (NIH3T3 [1]) -5.25% | Potency (MCC-13) | Potency (MCC-26) | Potency (MKL-1) | Potency (MKL-2) | Potency (UISO) | Potency (WaGa) | Potency (C33A) | Potency (CAOV3) | Potency (CASKI) | Potency (Es-2) | Potency (HeLa) | Potency (Hek293T [3]) | Potency (JEG-3) | Potency (OV90) | Potency (PA-1)

CC(=O)NC(=O)c1ccccc1O
inactive: max response (KB-3-1) -3.04% | max response (NIH3T3 [1]) 0.511% | Potency (MCC-13) | Potency (MCC-26) | Potency (MKL-1) | Potency (MKL-2) | Potency (UISO) | Potency (WaGa) | Potency (C33A) | Potency (CAOV3) | Potency (CASKI) | Potency (Es-2) | Potency (HeLa) | Potency (Hek293T [3]) | Potency (JEG-3) | Potency (OV90) | Potency (PA-1)

OC1C(O)C(O)C(O)C(O)C1O (stereo not drawn)
inactive: max response (KB-3-1) -8.66% | max response (NIH3T3 [1]) -6.2% | Potency (MCC-13) | Potency (MCC-26) | Potency (MKL-1) | Potency (MKL-2) | Potency (UISO) | Potency (WaGa) | Potency (C33A) | Potency (CAOV3) | Potency (CASKI) | Potency (Es-2) | Potency (HeLa) | Potency (Hek293T [3]) | Potency (JEG-3) | Potency (OV90) | Potency (PA-1)
